# In PubChem BioAssay (NCI):
# This is part of a sample that, as a whole, favours compounds with a hit. Of some 79,000 tested, about 15% had one in any assay. Unmarked numbers belong to inactive results. The source made the active and inactive calls. No stated cut-off is given here; in the data, active means growth inhibition above about 70%; inactive means the rest.
# Assays:
# [1] = NCI Yeast Anticancer Drug Screen. Data for the rad52 strain (AID 147);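 further: 0% = growth of vehicle-treated control cultures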; conditions: S. cerevisiae rad52 mutant growth inhibition, hits give high values
# Outline: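 Measured: yeast growth inhibition. System: strain with a defined DNA damage repair alteration. Reference: vehicle-treated control cultures.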
# [2] = NCI Yeast Anticancer Drug Screen. Data for the wt1 strain (AID 149);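 further: 0% = growth of vehicle-treated wt1 cultures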; conditions: S. cerevisiae wt1 strain (SPY 50644) growth inhibition, hits give high values
# Outline: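 Vehicle-normalised growth inhibition; strain wt1; compound exposure.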
# [3] = NCI Yeast Anticancer Drug Screen. Data for the rad50EPP+ strain (AID 151);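 further: 0% = growth of vehicle-treated control cultures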; conditions: S. cerevisiae rad50 mutant strain, hits give high values
# Outline: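 One strain with a rad50 alteration (rad50EPP+) was compound-treated, its growth then compared to that of vehicle controls.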
# [4] = NCI Yeast Anticancer Drug Screen. Data for the mgt1 strain (AID 153); conditions: S. cerevisiae mgt1 mutant growth inhibition, hits give high values
# Outline: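 After exposure of the mgt1 yeast mutant to compound, growth was measured and reported as inhibition compared with vehicle controls.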
# [5] = NCI Yeast Anticancer Drug Screen. Data for the rad50 strain (AID 155);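 further: 0% = growth of vehicle-only cultures of the same strain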; conditions: S. cerevisiae rad50 strain growth inhibition, hits give high values
# Outline: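 A DNA repair-deficient yeast mutant serves as the test organism; compound-induced growth inhibition is calculated against vehicle-treated cells.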
# [6] = NCI Yeast Anticancer Drug Screen. Data for the mec2-1 strain (AID 157); conditions: S. cerevisiae mec2-1 strain, hits give high values
# Outline: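 Test agents were screened against the mec2-1 yeast strain, with defined DNA repair or cell cycle alteration. Growth was scored as inhibition against vehicle-only controls.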
# [7] = NCI Yeast Anticancer Drug Screen. Data for the rad14 strain (AID 159);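 further: 0% = growth of vehicle-treated control cultures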; conditions: S. cerevisiae rad14 strain growth inhibition, hits give high values
# Outline: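 Vehicle-treated cultures served as the baseline for growth inhibition of a DNA repair-mutant yeast strain exposed to each compound.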
# [8] = at 5.0 µM (retest, dose inferred, filed as 0.5)
# [9] = at 50.0 µM (retest, dose inferred, filed as 5.0)
structure (smiles),measurement,setting,value
COc1cc2c(cc1OC)[C@@H](Nc1ccc(C#N)cc1)C1COC(=O)[C@@H]1C2c1cc(OC)c(O)c(OC)c1 (stereo partly specified),growth inhibition,[1]; at 1.2 µM,14%
same,growth inhibition,[1]; at 3.7 µM,52%
same,growth inhibition,[1]; at 11.0 µM,81% (active)
same,growth inhibition,[1]; at 33.0 µM,91% (active)
same,growth inhibition,[1]; at 100.0 µM,93% (active)
same,growth inhibition,[2]; at 1.2 µM,-34%
same,growth inhibition,[2]; at 3.7 µM,-33%
same,growth inhibition,[2]; at 11.0 µM,-9%
same,growth inhibition,[2]; at 33.0 µM,6%
same,growth inhibition,[2]; at 100.0 µM,79% (active)
same,growth inhibition,[3]; at 1.2 µM,-15%
same,growth inhibition,[3]; at 3.7 µM,-11%
same,growth inhibition,[3]; at 11.0 µM,-1%
same,growth inhibition,[3]; at 33.0 µM,6%
same,growth inhibition,[3]; at 100.0 µM,20%
same,growth inhibition,[4]; at 1.2 µM,-17%
same,growth inhibition,[4]; at 3.7 µM,-19%
same,growth inhibition,[4]; at 11.0 µM,12%
same,growth inhibition,[4]; at 33.0 µM,20%
same,growth inhibition,[4]; at 100.0 µM,83% (active)
same,growth inhibition,[5]; at 1.2 µM,24%
same,growth inhibition,[5]; at 3.7 µM,70% (active)
same,growth inhibition,[5]; [8],88% (active)
same,growth inhibition,[5]; at 11.0 µM,90% (active)
same,growth inhibition,[5]; at 33.0 µM,93% (active)
same,growth inhibition,[5]; [9],97% (active)
same,growth inhibition,[5]; at 50.0 µM,88% (active)
same,growth inhibition,[5]; at 100.0 µM,95% (active)
same,growth inhibition,[6]; at 1.2 µM,-22%
same,growth inhibition,[6]; at 3.7 µM,5%
same,growth inhibition,[6]; [8],11%
same,growth inhibition,[6]; at 11.0 µM,15%
same,growth inhibition,[6]; at 33.0 µM,70% (active)
same,growth inhibition,[6]; [9],98% (active)
same,growth inhibition,[6]; at 50.0 µM,91.5% (active)
same,growth inhibition,[6]; at 100.0 µM,91% (active)
same,growth inhibition,[7]; at 1.2 µM,-12%
same,growth inhibition,[7]; at 3.7 µM,-8%
same,growth inhibition,[7]; at 11.0 µM,0%
same,growth inhibition,[7]; at 33.0 µM,22%
same,growth inhibition,[7]; at 100.0 µM,81% (active)
